In PubChem BioAssay (NCI):
About 83,000 compounds went through this panel and 20% of them were active in at least one assay; those are over-represented in the sample as a whole.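 The test compound was applied at a single concentration to cells in 96-well plates for 48 hours, and percent growth was recorded.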 Calls of active or inactive are those of the source. How the source made its calls: active means growth percent below 10; inactive means the rest.

Experiments:
Test in all cases: NCI-60 one-dose screen, 48 h (100 = growth as untreated, 0 = no growth, -100 = all killed)
Conditions in all cases: 10 µM
SK-MEL-2 melanoma = test system: SK-MEL-2 melanoma
EKVX NSCLC = test system: EKVX NSCLC
SN12C renal = test system: SN12C renal
TK-10 renal = test system: TK-10 renal
ACHN renal = test system: ACHN renal
CAKI-1 renal = test system: CAKI-1 renal
A498 renal = test system: A498 renal
CCRF-CEM leukemia = test system: CCRF-CEM leukemia
MOLT-4 leukemia = test system: MOLT-4 leukemia
UO-31 renal = test system: UO-31 renal

Measured: growth

CC(=O)Nc1ccc(-c2cn(-c3cccc(C(=O)Nc4ccc(Cl)c(C(F)(F)F)c4)c3)nn2)cn1
inactive: CCRF-CEM leukemia 30%
active: SK-MEL-2 melanoma -38.3% | EKVX NSCLC -30.2% | SN12C renal -48.4% | TK-10 renal -18% | ACHN renal -52.5% | CAKI-1 renal -27.8% | A498 renal -63.1% | MOLT-4 leukemia 7.02%

O=C(CN1CCN(c2ncnc3c2cnn3-c2ccccc2)CC1)Nc1nncs1
inactive: SK-MEL-2 melanoma 28% | A498 renal 49%
active: EKVX NSCLC -44.8% | SN12C renal -54.7% | UO-31 renal -97.2% | TK-10 renal -56.5% | ACHN renal -87.5% | CAKI-1 renal -95.7% | MOLT-4 leukemia 3.73%

CN(C)c1cccc2c(S(=O)(=O)Nc3cccc(-c4csc(NC(=O)CCCCCN5CCN(c6cc7c(cc6F)C(=O)N(C6CCC(=O)NC6=O)C7=O)CC5)n4)c3)cccc12 (centres undefined)
inactive: SK-MEL-2 melanoma 108% | EKVX NSCLC 80.8% | SN12C renal 85.8% | TK-10 renal 97.4% | ACHN renal 97.8% | CAKI-1 renal 79.4% | A498 renal 95.7% | CCRF-CEM leukemia 66.3%

CCOC(=O)N/C(=C1/OCCN1C)[P+](c1ccccc1)(c1ccccc1)c1ccccc1
inactive: SK-MEL-2 melanoma 79.9% | EKVX NSCLC 64.3% | SN12C renal 76.6% | UO-31 renal 87.2% | TK-10 renal 92.1% | ACHN renal 107% | CAKI-1 renal 102% | A498 renal 115% | MOLT-4 leukemia 83.7%

CNC(=O)c1cccc(N2CCc3c2ccc(NC(=O)Nc2ccc(N4CCN(C)CC4)c(C(F)(F)F)c2)c3F)c1
inactive: A498 renal 39.3%
active: SK-MEL-2 melanoma -53.2% | EKVX NSCLC -87% | SN12C renal -91.5% | TK-10 renal -94.7% | ACHN renal -100% | CAKI-1 renal -81.5% | CCRF-CEM leukemia -42.1%

CCCCCCCCCCCCCCCCCCCC(=O)NCCc1c[nH]c2ccc(O)cc12
inactive: SK-MEL-2 melanoma 107% | EKVX NSCLC 101% | SN12C renal 84.9% | UO-31 renal 71.9% | TK-10 renal 118% | ACHN renal 98.8% | CAKI-1 renal 105% | A498 renal 118% | MOLT-4 leukemia 71.2%

CC(=O)NCC1=C(C)C=C2C(=O)[C@](C)(O)C3(CC3)C(C)=C21
inactive: CCRF-CEM leukemia 51.9%
active: SK-MEL-2 melanoma -74.7% | EKVX NSCLC -26.1% | SN12C renal -74.7% | TK-10 renal -6.87% | ACHN renal -37.4% | CAKI-1 renal -31.6% | A498 renal -70.4%

O=C1NC(=NC2CCCCCC2)N/C1=C\c1ccc2ncoc2c1
inactive: SK-MEL-2 melanoma 22.9% | EKVX NSCLC 38.8% | SN12C renal 21.1% | TK-10 renal 43.8% | CAKI-1 renal 10% | MOLT-4 leukemia 38.2%
active: UO-31 renal 4.42% | ACHN renal 9.91% | A498 renal -9.1%

CC1=C(C(=O)OC(C)C)C(c2ccc(O)cc2)NC(=S)N1 (centres undefined)
inactive: SK-MEL-2 melanoma 99.2% | EKVX NSCLC 92.5% | SN12C renal 105% | UO-31 renal 96.2% | TK-10 renal 95.5% | ACHN renal 109% | CAKI-1 renal 98% | A498 renal 138% | MOLT-4 leukemia 94.8%

N#Cc1c(-c2ccc(F)cc2)nc(SCc2ccc([N+](=O)[O-])cc2)nc1N1CCOCC1
inactive: SK-MEL-2 melanoma 87.4% | EKVX NSCLC 39.3% | SN12C renal 74.6% | UO-31 renal 50.9% | TK-10 renal 84.2% | ACHN renal 51% | CAKI-1 renal 35.9% | A498 renal 64.4% | MOLT-4 leukemia 73.7%

O=C(O)CCCCCCCCCCN1C(=O)/C(=C/c2cnc(-c3ccc(Cl)cc3)s2)SC1=S
active: SK-MEL-2 melanoma -38.6% | EKVX NSCLC -12.5% | SN12C renal -57.4%
inactive: UO-31 renal 38.1% | TK-10 renal 58.2% | ACHN renal 22.1% | CAKI-1 renal 12.2% | A498 renal 83.2% | MOLT-4 leukemia 19.7%

CCNCCCn1c2c(c3cc(OC)c(OC)cc3c1=O)C(=O)c1cc3c(nc1-2)OCO3
active: SN12C renal -89.2% | UO-31 renal -97.8% | ACHN renal 2.02% | CAKI-1 renal 7.87% | MOLT-4 leukemia -14.2%
inactive: SK-MEL-2 melanoma 125% | EKVX NSCLC 76.6% | TK-10 renal 98.3% | A498 renal 87.1%

CO[C@@H]1CSSC1Cn1nc(-c2ccc(Oc3ccccc3)cc2)c2c(N)ncnc21 (some centres undefined)
inactive: SK-MEL-2 melanoma 27.2% | EKVX NSCLC 25.3% | SN12C renal 60.6% | UO-31 renal 21.3% | TK-10 renal 20.3% | ACHN renal 40.4% | CAKI-1 renal 32.4% | A498 renal 80.8%
active: MOLT-4 leukemia -16.6%

COc1ccc(CN2[C@@H](C(=O)NCc3ccc(C(=O)NO)cc3)Cc3c([nH]c4ccccc34)[C@@H]2C)cc1
active: SK-MEL-2 melanoma 2.82% | A498 renal -5.13%
inactive: EKVX NSCLC 11.9% | SN12C renal 29.8% | UO-31 renal 36% | TK-10 renal 16.5% | ACHN renal 36% | CAKI-1 renal 39.5% | MOLT-4 leukemia 11.3%

O=C(CNc1nc(-c2ccccc2)cs1)Nc1ccc([N+](=O)[O-])cc1Cl
inactive: SK-MEL-2 melanoma 20.1% | EKVX NSCLC 18.5% | SN12C renal 13.4% | UO-31 renal 25.5% | TK-10 renal 52.9% | ACHN renal 38.8% | CAKI-1 renal 44.9% | A498 renal 55% | MOLT-4 leukemia 11%

COC[C@@H](CC(C)C)N=C1N/C(=C\c2ccc3ncsc3c2)C(=O)N1C
active: SK-MEL-2 melanoma -82.2% | SN12C renal 9.83% | ACHN renal -1.55% | CAKI-1 renal 2.83% | A498 renal -15.4% | CCRF-CEM leukemia 7.03% | MOLT-4 leukemia 9.06%
inactive: EKVX NSCLC 15% | TK-10 renal 27.4%

Cc1cc(C)nc(/N=C(\N)Nc2ccc(S(=O)(=O)Nc3nc(C)cc(C)n3)cc2)n1
inactive: SK-MEL-2 melanoma 107% | EKVX NSCLC 104% | SN12C renal 111% | UO-31 renal 85% | TK-10 renal 105% | ACHN renal 115% | CAKI-1 renal 100% | A498 renal 112% | MOLT-4 leukemia 104%

CCCCCCCCCCCCCCCCCCCC(=O)NCCc1c[nH]c2ccc(OC(=O)CCCC(=O)OCCOOCCOOCCOOCCOOCCOOCCOOCCOOCCOOCCOOCCOOCCOOCCOC)cc12
active: MOLT-4 leukemia -4.66%
inactive: SK-MEL-2 melanoma 78.1% | EKVX NSCLC 83.1% | SN12C renal 17.4% | UO-31 renal 45.4% | TK-10 renal 120% | ACHN renal 59.9% | CAKI-1 renal 73.7% | A498 renal 116%

O=C(NO)c1ccc(CNC(=O)[C@H]2Cc3c([nH]c4ccccc34)[C@H](c3ccc(Cl)cc3)N2)cc1
inactive: EKVX NSCLC 25% | SN12C renal 15.1% | UO-31 renal 21.8% | ACHN renal 28.6% | CAKI-1 renal 29%
active: SK-MEL-2 melanoma -21.5% | TK-10 renal 4.19% | A498 renal -6.62% | MOLT-4 leukemia 5.97%

COc1ccc(CCN2C(=O)/C(=C/c3csc(C#N)n3)SC2=S)cc1
active: SK-MEL-2 melanoma -0.186% | SN12C renal -38.2% | UO-31 renal -43.9% | ACHN renal 4.4% | CAKI-1 renal -0.602% | MOLT-4 leukemia -11.2%
inactive: EKVX NSCLC 20% | TK-10 renal 13.3% | A498 renal 61.4%

CN(C)c1ccc(/C=C/c2nc3ccccc3c(=O)n2CC(=O)Nc2ccc(Cl)cc2)cc1
inactive: SK-MEL-2 melanoma 94.9% | EKVX NSCLC 80% | SN12C renal 76.4% | TK-10 renal 83.1% | ACHN renal 43.3% | CAKI-1 renal 53.1% | A498 renal 76.1% | CCRF-CEM leukemia 88.6% | MOLT-4 leukemia 74.7%

CCOC(=O)c1c(CSc2ccccc2)n(C)c2cc(CN(C)C)c(O)c(CN(C)C)c12
inactive: SK-MEL-2 melanoma 77.5% | EKVX NSCLC 36.9% | SN12C renal 27.2% | TK-10 renal 75.9% | ACHN renal 59% | CAKI-1 renal 57.8% | A498 renal 118% | CCRF-CEM leukemia 42.7% | MOLT-4 leukemia 49%

COc1ccc(/C=C/C(=O)c2ccc(NC(=O)CN3C(=O)NC(C)(c4ccccc4)C3=O)cc2)cc1 (centres undefined)
inactive: SK-MEL-2 melanoma 93.4% | EKVX NSCLC 91% | SN12C renal 95.3% | TK-10 renal 109% | ACHN renal 84.5% | CAKI-1 renal 79% | A498 renal 119% | CCRF-CEM leukemia 78.3% | MOLT-4 leukemia 49.7%

NC1=NC(c2ccccc2Cl)N=C(Nc2nn[nH]n2)N1 (centres undefined)
inactive: SK-MEL-2 melanoma 116% | EKVX NSCLC 96.2% | SN12C renal 107% | TK-10 renal 99.6% | ACHN renal 103% | CAKI-1 renal 94.5% | A498 renal 104% | CCRF-CEM leukemia 151% | MOLT-4 leukemia 124%

O=c1nc(-c2ccccc2)cc(-c2cc3ccccc3nc2Cl)[nH]1
inactive: SK-MEL-2 melanoma 82.8% | EKVX NSCLC 61.6% | SN12C renal 20.7% | TK-10 renal 87.7% | ACHN renal 39.1% | CAKI-1 renal 56.6% | A498 renal 104%
active: CCRF-CEM leukemia -29.3% | MOLT-4 leukemia -18.7%

COc1cc(NC(=O)c2cc(-c3ccc(F)cc3F)ccc2O)cc(OC)c1OC
active: SK-MEL-2 melanoma -5.57% | A498 renal -1.46%
inactive: EKVX NSCLC 50% | SN12C renal 18.6% | TK-10 renal 33% | ACHN renal 55.9% | CAKI-1 renal 30.6% | CCRF-CEM leukemia 25.6% | MOLT-4 leukemia 10.6%

S=c1nc(-c2ccccc2)cc(-c2cc3ccccc3nc2Cl)[nH]1
inactive: SK-MEL-2 melanoma 37.5% | EKVX NSCLC 70% | SN12C renal 88.3% | TK-10 renal 162% | ACHN renal 77.7% | CAKI-1 renal 57.2% | A498 renal 126% | CCRF-CEM leukemia 43.5% | MOLT-4 leukemia 30.8%

COc1ccc(C=CC(=O)c2ccc(-n3c(C)nc4c(cnn4-c4ccccc4)c3=O)cc2)cc1
inactive: SK-MEL-2 melanoma 70.6% | EKVX NSCLC 42.9% | SN12C renal 81.6% | TK-10 renal 86.8% | ACHN renal 71% | CAKI-1 renal 75% | A498 renal 104% | CCRF-CEM leukemia 46.4% | MOLT-4 leukemia 44.7%
